NPR1 activator – GC-A (human) enzyme activation; P16066; HEK293 GC-A cells, cGMP TR-FRET, EC30 ANP; 0% at EC30 ANP, 100% saturating ANP; activation, % at 10 µM; hit rate 0.14% among 370,000; AID 1671463; in the data active = activation above about 40%
proKLK7 act – activates the human kallikrein-7 zymogen. P49862. purified proKLK7, EDANS-DABCYL substrate fluorescence; 100% is mature enzyme control, 0% vehicle. activation, % at 7 µM. hit rate 0.9% among 370,000. AID 652039;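 active = activation above the mean of all tested compounds plus 3 SD, computed per campaign excluding outliers beyond control limits, cut at about 13% in these data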
ADAM10 inh – ADAM10 inhibition, QFRET primary screen | inhibition, % at 7 µM | AID 720582 | hit rate 0.62% among 370,000 | recombinant ADAM10, EDANS/DABCYL FRET peptide cleavage, 3 h;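 active = inhibition above a per-campaign cutoff equal to the mean of compounds falling between control-based bounds plus 3 SD, cut at about 20% in these data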
ADAM17 inh – ADAM17 inhibition, QFRET primary screen; P78536; recombinant ADAM17, EDANS/DABCYL FRET peptide cleavage; inhibition, % at 6.95 µM; hit rate 0.83% among 370,000;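 active = inhibition above the mean of compounds lying between control limits plus 3 SD, set per campaign, cut at about 8.5% in these data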
Target sequence (P78536 215-824 limits assumed): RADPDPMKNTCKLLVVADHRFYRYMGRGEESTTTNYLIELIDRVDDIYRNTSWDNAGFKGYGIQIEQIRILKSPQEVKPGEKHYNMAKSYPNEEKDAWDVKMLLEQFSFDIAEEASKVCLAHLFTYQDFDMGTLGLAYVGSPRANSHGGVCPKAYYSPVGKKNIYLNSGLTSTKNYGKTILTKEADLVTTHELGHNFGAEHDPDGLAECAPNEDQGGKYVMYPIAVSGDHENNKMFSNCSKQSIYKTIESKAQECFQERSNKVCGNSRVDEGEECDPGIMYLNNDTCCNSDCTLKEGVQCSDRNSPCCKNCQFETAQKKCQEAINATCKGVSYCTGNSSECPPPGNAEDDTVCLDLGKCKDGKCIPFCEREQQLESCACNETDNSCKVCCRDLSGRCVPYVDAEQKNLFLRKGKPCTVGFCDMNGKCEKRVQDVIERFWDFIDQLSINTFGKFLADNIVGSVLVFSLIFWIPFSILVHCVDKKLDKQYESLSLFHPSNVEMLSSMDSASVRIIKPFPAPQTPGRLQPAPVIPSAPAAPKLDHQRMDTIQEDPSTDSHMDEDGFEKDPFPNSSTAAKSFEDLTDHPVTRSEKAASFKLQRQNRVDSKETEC
NPR2 activator – GC-B (human) receptor activation. P20594. HEK293-GC-B cells, CNP EC30, cGMP TR-FRET; 0% at EC30 CNP, 100% saturating CNP. activation, % at 10 µM. hit rate 0.11% among 370,000;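 active = activation at 10 µM reaching about 35% in either raw or pattern-adjusted values, limit read from the data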
ADAM10 confirm – human ADAM10 inhibition, confirmation; hit rate 1% among 2,100; ADAM10 QFRET peptide cleavage, EDANS fluorescence; inhibition, % at 6.95 µM; shares compounds with ADAM10 inh;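 active = inhibition above about 20% chosen separately for each screening run, limit read from the data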
ADAM17 counter – inhibits human ADAM17 in ADAM10 exosite counter-screen | shares compounds with ADAM10 inh | ADAM17 QFRET peptide cleavage, EDANS fluorescence | inhibition, % at 6.95 µM | hit rate 0.5% among 2,100;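 active = mean triplicate inhibition above the solvent-only control wells' mean plus 3 SD, cut at about 12% in these data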
ADAM10 counter – counter-screen for ADAM17 exosite inhibitors: inhibitors of human ADAM10; inhibition, % at 6.95 µM; recombinant ADAM10, EDANS/DABCYL FRET peptide cleavage, 3 h; AID 743256; shares compounds with ADAM17 inh; hit rate 47% among 2,900;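 active = mean inhibition over the triplicate runs exceeds the activity threshold set in the earlier primary screen, cut at about 20% in these data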
ADAM17 confirm – human ADAM17 inhibition, confirmation | shares compounds with ADAM17 inh | hit rate 65% among 2,900 | AID 743257 | recombinant ADAM17, EDANS/DABCYL QFRET peptide cleavage | inhibition, % at 6.95 µM;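 active = mean inhibition across replicates above the hit cutoff set in the primary screen, cut at about 8.5% in these data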
Each line names hits and unclear results; the compound was inactive in the other large screens (follow-up assays come after a bar, where shown). In the library only some 2.2% were active in any assay of this set; here they are far more common.

CN(C)C(=O)c1cccc(-c2ccc3nncn3c2)c1	none
CN(C)/C=N/c1nc2nccc(-c3ccc(F)cc3)n2n1	none
CCOC(=O)c1cnc2c(C)cccc2c1NCc1ccco1	none
CCOc1ccc(-n2c(SCC(=O)Nc3ccc(S(=O)(=O)Nc4nccs4)cc3)nnc2-c2ccc(C(C)(C)C)cc2)cc1	ADAM10 inh 22, ADAM17 inh 12 | ADAM10 confirm inactive | ADAM17 counter inactive | ADAM10 counter 40 | ADAM17 confirm 21
COc1ccc(N2CCc3c(C)nc4c(OC)cccc4c32)cc1	none
O=S(=O)(NCC(Nc1ccc(Cl)cc1)c1ccccc1)c1ccccc1 (stereo not given)	ADAM10 inh 53, ADAM17 inh 26 | ADAM10 confirm inactive | ADAM17 counter inactive | ADAM10 counter 46 | ADAM17 confirm 22
NC(=O)CC(NC(=O)c1ccc(Br)cc1)c1ccc(N2CCCCCC2)c([N+](=O)[O-])c1 (stereo not given)	ADAM10 inh 22, ADAM17 inh 12 | ADAM10 confirm inactive | ADAM17 counter inactive | ADAM10 counter inactive | ADAM17 confirm inactive
Oc1ccc(N=Cc2ccc(-c3cccs3)s2)cc1	none
Cc1ccc(S(=O)(=O)N/N=C/c2ccc(OS(=O)(=O)c3ccc(C)c([N+](=O)[O-])c3)cc2)cc1	ADAM10 inh 26, ADAM17 inh 12 | ADAM10 confirm inactive | ADAM17 counter inactive | ADAM10 counter 36 | ADAM17 confirm 20
Cc1ccc(O)c(-c2cc(-c3ccccc3C)[nH]n2)c1	ADAM10 inh 24, ADAM17 inh 9.8 | ADAM10 confirm inactive | ADAM17 counter inactive | ADAM10 counter 27 | ADAM17 confirm 12
O=C(NC1CCCCN(Cc2cccc(C(F)(F)F)c2)C1=O)c1cccc(C(F)(F)F)c1 (stereo not given)	none
COCCNC(=O)c1onc(CSc2ccccn2)c1C(=O)NCCOC	none
CCc1cc(Cn2nc(-c3ccccc3)cc2C(=O)NCc2cccc(Br)c2)on1	ADAM10 inh 21, ADAM17 inh 14 | ADAM10 confirm inactive | ADAM17 counter inactive | ADAM10 counter 36 | ADAM17 confirm 22
Cc1cc(NC(=O)CS(=O)(=O)c2cn(Cc3cccc(Br)c3)c3ccccc23)no1	ADAM10 inh 24, ADAM17 inh 10 | ADAM10 confirm inactive | ADAM17 counter inactive | ADAM10 counter inactive | ADAM17 confirm 8.7
O=C(OC(C(=O)Nc1cccc(C(F)(F)F)c1)c1ccccc1)C1CCCCC1 (stereo not given)	ADAM10 inh 25, ADAM17 inh 12 | ADAM10 confirm inactive | ADAM17 counter inactive | ADAM10 counter 20 | ADAM17 confirm 13
O=C(COC(=O)CSc1nnc(-c2ccc(Cl)cc2)o1)Nc1cc(Cl)ccc1Cl	none
O=C(CSc1nnc(SCc2cccc3ccccc23)s1)Nc1ccc(Oc2ccccc2)cc1	none
Oc1ccccc1N=Nc1nc(-c2ccccc2)c(-c2ccccc2)[nH]1	ADAM10 inh 26, ADAM17 inh 9.9 | ADAM10 confirm inactive | ADAM17 counter inactive | ADAM10 counter 28 | ADAM17 confirm 12
CCOc1ccc(OCC)c(NC(=O)C2CCCN(S(=O)(=O)c3cccs3)C2)c1 (stereo not given)	ADAM10 inh 28, ADAM17 inh 12 | ADAM10 confirm inactive | ADAM17 counter inactive | ADAM10 counter inactive | ADAM17 confirm inactive
CC(=O)Oc1ccc(C(=O)Nc2cccc(C(=O)c3ccc(C)c(C)c3)c2)cc1	ADAM10 inh 32, ADAM17 inh 16 | ADAM10 confirm inactive | ADAM17 counter inactive | ADAM10 counter inactive | ADAM17 confirm 12
CCN1CCCCC(NC(=O)COCc2ccccc2)C1=O (stereo not given)	none
COc1ccc(-c2cc(-c3nnc(SCC(=O)NC4CCCCC4)n3N)[nH]n2)cc1	none
COc1ccc(CN2C(C(=O)NCC(C)C)CSCCS2(=O)=O)cc1 (stereo not given)	none
COc1ccc(-c2nn(-c3ccccc3)cc2/C=N/NS(=O)(=O)c2ccccc2)cc1	none
COc1nccnc1NS(=O)(=O)c1ccc(NC(=S)NC(=O)/C=C/c2ccc(F)cc2)cc1	ADAM10 inh 24, ADAM17 inh 10 | ADAM10 confirm inactive | ADAM17 counter inactive | ADAM10 counter inactive | ADAM17 confirm inactive
C[C@H]1CN([C@@H](C)CO)C(=O)Cc2cc(NC(=O)CCC(F)(F)F)ccc2O[C@H]1CN(C)Cc1ccc(-c2ccccc2)cc1	ADAM10 inh 28.7 | ADAM10 confirm inactive | ADAM17 counter inactive
CCOc1ccc(CCN2C(=S)N([C@@H](Cc3ccc(O)cc3)CN3CCC[C@@H]3CN3C(=S)NC[C@@H]3CC(C)C)C[C@@H]2Cc2ccc(O)cc2)cc1	ADAM10 inh 23, ADAM17 inh 9.8 | ADAM10 confirm inactive | ADAM17 counter inactive | ADAM10 counter 47 | ADAM17 confirm 24
CS(=O)(=O)N1c2ccccc2C[C@H]1Cc1cc2ccccc2o1	none (no result: proKLK7 act)
O=C(C(=O)N1CCC(CNS(=O)(=O)c2ccccc2OC(F)(F)F)CC1)c1cccs1	none
COc1cc2c(cc1NC(=O)C(C)Sc1ccc(NC(C)=O)cc1)oc1ccccc12 (stereo not given)	ADAM10 inh 47, ADAM17 inh 22 | ADAM10 confirm inactive | ADAM17 counter inactive | ADAM10 counter 32 | ADAM17 confirm 18
CN1CCS/C1=C\C=C1/SC(=S)N(CC(=O)O)C1=O	ADAM10 inh 25, ADAM17 inh 10 | ADAM10 confirm inactive | ADAM17 counter inactive | ADAM10 counter inactive | ADAM17 confirm 11
Cc1ccc(CN2C(=O)c3ccccc3NC2c2ccccn2)cc1 (stereo not given)	none
CSCCC(NS(=O)(=O)c1ccccc1)C(=O)OCc1nc2ccsc2c(=O)[nH]1 (stereo not given)	none
C=CCC[C@H](Cc1ccc(F)cc1)C(=O)OC[C@@H](Cc1c[nH]c2ccccc12)NC(=O)[C@@H](CC=C)CC(=O)NCCO	ADAM10 inh 27, ADAM17 inh 17 | ADAM10 confirm inactive | ADAM17 counter inactive | ADAM10 counter 35 | ADAM17 confirm 17
COc1cccc(Cn2ncc3c4sc(S(C)=O)cc4n(C)c3c2=O)c1 (stereo not given)	none (no result: proKLK7 act)
Cc1cc(-c2nc3ccccc3o2)c2ccccc2n1	none

From PubChem
